# ROMK primary = ROMK potassium channel modulators, primary screen, cell-based, thallium flux, MLSMR library | AID 1918, 2009 | Tet-inducible ROMK, thallium flux fluorescence; actives lie on both sides | B-score at 10 µM | 130,000 compounds, 2% hits;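 active = signal ratio slope over the read window, or its plate-corrected B-score, at least 3 SD from the plate mean, either direction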;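 note: B-score of the F/F0 ratio slope over 7 to 12 s after thallium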
# Target sequence (P48048 whole entry, looked up): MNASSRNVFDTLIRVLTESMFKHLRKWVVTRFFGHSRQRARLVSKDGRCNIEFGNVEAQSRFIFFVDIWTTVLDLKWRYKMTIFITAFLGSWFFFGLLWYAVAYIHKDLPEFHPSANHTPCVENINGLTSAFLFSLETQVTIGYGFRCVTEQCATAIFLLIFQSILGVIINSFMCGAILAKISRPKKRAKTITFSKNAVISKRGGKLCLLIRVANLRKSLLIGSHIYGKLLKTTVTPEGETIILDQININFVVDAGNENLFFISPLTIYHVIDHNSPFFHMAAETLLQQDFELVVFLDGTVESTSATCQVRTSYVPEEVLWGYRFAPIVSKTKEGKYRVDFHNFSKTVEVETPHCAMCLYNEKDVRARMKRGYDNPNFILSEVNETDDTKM
# 14-3-3 Bad PPI = inhibitors of 14-3-3 zeta/Bad binding, primary screen, biochemical, TR-FRET, bovine 14-3-3 zeta | TR-FRET 14-3-3zeta/Dy647-pBad peptide displacement, 1 h | inhibition, % at 21.7 µM | 220,000 compounds, 0.71% hits | AID 781, 2007;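 active = inhibition above about 70%, limit read from the data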
# TNF death inh = inhibitors of TNF-alpha triggered necroptosis, primary screen, cell-based, Jurkat FADD-/-, single concentration; 220,000 compounds, 0.068% hits; activation (protection from cell death), % at 10 µM; AID 463075, 2010; Jurkat FADD-/- TNF necroptosis rescue, ATP luminescence, 24 h; 0 = TNF only, 100 = no-TNF cells;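 active = activation, meaning protection from cell death, of at least 50% relative to plate controls; inactive = activation below 50%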;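 note: necroptosis triggered by 40 ng/mL TNF-alpha added together with compound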
# Calpain2 inh = inhibitors of pig calpain II, primary screen, biochemical, fluorogenic peptide substrate, 1536-well; 220,000 compounds, 0.37% hits; purified calpain II, 30 min; inhibition, % at 16 µM;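 active = inhibition above about 50%, limit read from the data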
# L929 necroptosis = inhibitors of zVAD-triggered necroptosis, primary screen, L929 cells. L929 zVAD necroptosis rescue, ATP luminescence, 24 h; with zVAD 60 µM. viability rescue, % at 10 µM. 220,000 compounds, 0.38% hits;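 active = activation, scaled between plate controls, above about 75%, limit read from the data; inactive = activation under that limit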
# Efa HMGR inh = inhibitors of E. faecalis class II HMGR, primary screen, biochemical, Enterococcus faecalis; HMG-CoA reductase (Enterococcus faecalis, mvaE); AID 1066, 2008; 190,000 compounds, 0.41% hits; inhibition, % at 10 µM; purified E. faecalis HMGR, NADPH absorbance 340 nm kinetic;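 active = inhibition above a set limit, the median over all tested compounds plus 3 SD, cut at about 9.5% in these data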;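 note: enzyme runs in reverse so mevalonate oxidation gives rising NADPH absorbance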
# Hits are given with their value; . = inactive; / = no result given; [ ] = dose if it differs, or a comment. Shown are actives, neighbours in structure and some others; about 3% of the full set was active somewhere.
SMILES,ROMK primary,14-3-3 Bad PPI,TNF death inh,Calpain2 inh,L929 necroptosis,Efa HMGR inh
CCOc1ccc(OCc2ccc(C(=O)N3CCCC(C)C3)cc2)cc1 (centres undefined),.,.,.,71,.,.
CC1CC(C)CN(CCOc2ccc(Cl)cc2Cl)C1 (centres undefined),.,72,.,.,.,.
COc1ccc(NC(=S)NCCc2c(C)[nH]c3ccc(OC)cc23)cc1,.,.,.,62,.,.
COc1ccc(C(=O)NNC(=S)NC(=O)/C=C/c2cccs2)cc1,3.7,.,.,.,.,.
Cc1nn2c(C(F)(F)F)cc(-c3ccc(Cl)cc3)nc2c1C(=O)N1CCOCC1,.,.,.,.,.,17
Cc1oc2c(c1C(=O)c1ccc(Cl)cc1)C(=O)C(=O)c1ccccc1-2,/,.,.,61.9,.,.
CC(C)CC(O)(CC(C)C)C(=O)NNc1ccccc1,.,.,.,.,.,15
COc1ccc(N2C(=O)N(Cc3ccccc3F)c3ccccc3S2(=O)=O)cc1,.,.,.,58,.,.
CCOc1ccc(C2C([N+](=O)[O-])=C(C)N(C)C(=O)N2C)cc1OC (centres undefined),.,.,.,.,.,.
CCOc1ccc(-c2nnc(SCC(=O)Nc3ccc4c(c3)c3ccccc3n4CC)n2N)cc1,/,73,.,.,.,.
CN(C(=O)CCN1C(=O)C(C)(C)Nc2ccccc21)c1ccccc1,.,.,.,.,.,36
COc1ccc(CN2CCN(c3ccc(F)cc3)CC2)c(OC)c1OC,.,.,.,.,.,.
CC(C(=O)Nc1ccc(F)c(F)c1F)N(C)CC(=O)Nc1ccccc1Br (centres undefined),/,.,.,.,.,.
CN(C)C(=O)CSc1n[nH]c(=O)[nH]c1=O,.,.,.,.,.,20
CC(=O)c1ccc(N2CCN(C(=O)Cc3n[nH]c(=O)c4ccccc34)CC2)cc1,.,.,.,.,.,13
CNS(=O)(=O)c1ccc(OC)c(-c2nnc3c4ccccc4c(C)nn23)c1,/,91.7,.,.,.,.
Nc1c(Cl)cc2c(c1Oc1ccccc1)C(=O)c1ccccc1C2=O,.,.,.,53,.,.
CC(=O)COc1ncn(-c2ccccc2)n1,.,.,.,.,.,.
O=C(c1cc([N+](=O)[O-])[nH]n1)N1CCSCC1,/,.,.,.,.,/
O=C(Nc1ccccc1)c1ccc(Br)o1,.,.,.,.,.,.
CCOC(=O)/C(C#N)=C/Nc1ccccc1OC(F)(F)F,.,.,.,.,.,/
O=C(O)C(Cc1ccccc1)N1C(=O)/C(=C/C=C/c2ccco2)SC1=S (centres undefined),/,95,.,.,.,/
O=c1c2c(-c3ccccc3)csc2ncn1/N=C/c1cccc([N+](=O)[O-])c1O,.,.,.,.,.,.
Cc1ccccc1NC(=O)Cn1nnc(S(=O)(=O)c2ccc(C(C)(C)C)cc2)c1N,.,.,.,.,/,18
CCN(CC)c1ccc(/C=C(/C#N)c2nc3ccccc3[nH]2)c(OC(C)C)c1,/,.,.,.,.,.
SMILES,ROMK primary,14-3-3 Bad PPI,TNF death inh,Calpain2 inh,L929 necroptosis,Efa HMGR inh
O=C(Nc1nc(-c2ccc(F)c(F)c2)cs1)c1cnccn1,/,.,.,.,.,/
CCCN1C(=O)c2cc(C(=O)NC3CCCCCC3)ccc2C1O (centres undefined),/,.,.,.,.,.
Cc1ccc(-n2ncc3c(NNC(=O)Cc4ccccc4)ncnc32)cc1,/,.,.,.,.,.
COCCN1CC(=O)N(c2cccc(C)c2C)C(c2ccc(Cl)cc2)C1=O (centres undefined),/,.,.,.,.,.
CCC(C)(C)n1nnnc1C(c1ccc(O)c(OC)c1)N1CCc2ccccc2C1 (centres undefined),/,82,.,.,.,.
Cc1cccc(C)c1NC(=O)CSc1nnc(CCCCCNC(=O)OC(C)(C)C)o1,/,.,.,.,.,.
CN(C)CCOc1ccccc1-c1ccccc1,.,72,.,.,.,.
CCCN(CCO)Cc1ccc(Br)cc1,/,84,.,.,.,.
C/C(=N/NC(=O)CNC(=O)C(c1ccccc1)c1ccccc1)c1ccco1,.,.,.,.,.,/
O=C(O)c1ccc(NC2=C(Cl)C(=O)c3ccccc3C2=O)cc1,.,.,.,58,.,/
CN(C)CCOCCOc1ccccc1-c1ccccc1,/,87,.,.,.,.
N#Cc1c(N)nc(Sc2ccc(Cl)cc2)c(C#N)c1-c1ccccc1Cl,/,.,.,.,.,/
CC(C)N(Cc1ccccc1)C(=S)NC(=O)C1(C)CC1(Cl)Cl (centres undefined),5.06,.,.,.,.,.
CC(C)N1CCc2c(sc(NC(=O)c3cc4cc([N+](=O)[O-])ccc4s3)c2C(N)=O)C1,.,95,.,.,.,.
CCOc1cc(/C=N/NC(=O)c2ccncc2)cc(Cl)c1OS(C)(=O)=O,/,.,.,.,.,.
COc1ccccc1C1=Nn2c(COc3ccccc3)nnc2SC1,.,.,.,.,.,.
COC(=O)C1=C(C)Nc2c(c(=O)n(C)c(=O)n2C)C1c1cccnc1 (centres undefined),.,.,.,.,.,13
COc1ccc(O)c(CN2CCN(C/C=C/c3ccccc3)CC2)c1,.,74,.,.,.,.
CCC(=O)Nc1nc2c(OC)ccc(OC)c2s1,/,.,.,.,.,.
Cc1ccc(SCCCn2cncn2)cc1,.,.,.,.,.,.
CCN(Cc1ccccc1)C(=O)CS(=O)(=O)c1ccccc1,/,.,.,.,.,.
O=C(NCc1ccco1)C1CC(=O)N(c2ccc(O)cc2)C1 (centres undefined),/,.,.,.,.,.
Cc1ccc(-c2csc3nc[nH]c(=S)c23)cc1,10,.,.,.,.,.
COc1ccc(CN2CCN(S(=O)(=O)c3ccc(NC(C)=O)cc3)CC2)cc1OC,/,.,.,.,.,.
O=C(Nc1ccc(N2CCOCC2)cc1)C1CC(O)CN1S(=O)(=O)c1ccc(Cl)cc1 (centres undefined),.,.,.,.,.,.
O=C1C2C3C=CC(C3)C2C(=O)N1CCCCN1C(=O)C2C3C=CC(C3)C2C1=O (centres undefined),.,73,.,.,.,.
O=C(NC(=S)Nc1ccc(N2CCOCC2)cc1)c1cncc(Br)c1,.,.,.,.,.,.

# High-throughput results: PubChem, several laboratories
